Assay outcomes deposited in PubChem by National Center for Advancing Translational Sciences (NCATS).
An excerpt weighted towards active compounds, which were near 11% of everything screened.
Pf growth 48h: P. falciparum growth inhibition at 48 hours (one generation); P. falciparum luciferase growth in erythrocytes, 48 h; Potency, µM (doses to about 28.7 µM), hits mostly inhibitors; 310,000 compounds, 5.9% hits
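Compounds are pin-transferred into medium, infected erythrocytes (2% hematocrit, 0.1% parasitemia final) are added, and plates sit one parasite generation at 37 C in 5% CO2. Detection reagent is then added and luminescence measured.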
HCV inhibitor: HCV inhibition; Potency, µM (series often up to 41.8 µM), usual class: inhibitors; Huh7.5.1 HCVcc-Cre infection, luciferase reporter, 44 h; 340,000 compounds, 3.4% hits
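After 44 h co-culture of compound, cells and HCVcc-Cre (~0.5 moi), substrate is added for 15 min at room temperature and luciferase measured over 15 sec. Cells were seeded at 1,000/well and pre-cultured 4 h.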
Pf growth 96h: inhibits malaria parasite growth, 96 h; 320,000 compounds, 6.9% hits; Potency, µM (titrated, usually from 28.7 µM), most hits filed as inhibitors; AID 504834; P. falciparum luciferase reporter growth, 96 h
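Two-generation exposure (96 h) targets delayed-death phenotype. Reporter parasites carrying integrated firefly luciferase, in red cells at 2% hematocrit and 0.05% parasitemia final, kept at 37 C, 5% CO2; luminescence loss indicates inhibition.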
AMA1-RON2 inh: inhibitors of Plasmodium falciparum AMA1-RON2 interaction. 360,000 compounds, 0.2% hits. Potency, µM (top dose mostly 58.2 µM), most hits filed as inhibitors. AlphaScreen AMA1-biotinylated RON2 peptide binding; note: nearly all actives have a fitted effect of over 45% in size
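AMA1 (3D7) with his tag at 25 nM final met compounds first, then biotinylated RON2 peptide at 25 nM; detection used donor plus acceptor beads, 10 µg/mL apiece, read by AlphaScreen after 30 min at room temperature.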
A number is an active result; - = inactive; ? = inconclusive; . = no result shown; ! = not confirmed by another sample. Calls come from the whole dose curve; as a rule, active = well fitted curve in the direction sought with a large enough effect; inconclusive = small, poorly fitted or top-dose-only effect, or another doubt; inactive = no such curve, though single readings can be large; an effect the other way counts as inactive or inconclusive.

SMILES | Pf growth 48h | HCV inhibitor | Pf growth 96h | AMA1-RON2 inh
CC1CC(C)(C)OC(c2ccc(C(C)C)cc2)O1 (centres undefined) | . | - | . | -
CCOCCCNC(=S)N1CCN(c2nc(-c3ccccc3)cs2)CC1 | - | 10µM | - | -
COc1cc(OC)cc(C(=O)N2CCC(C(=O)Nc3ccc4c(c3)OCCO4)CC2)c1 | - | - | - | -
COc1ccc(S(=O)(=O)N2CCC3(CC2)OCCN3S(=O)(=O)c2c(C)cc(C)cc2C)cc1 | 1µM | ? | 0.83µM | -
Cc1ccc(-n2nc(-c3ccccc3)cc2Nc2ccccc2N)cc1 | ? | - | - | -
CN1C2=C(C#N)C(c3ccccc3)(C(F)(F)F)NC(=O)N2c2ccccc21 (centres undefined) | . | - | 7.38µM | -
O=C(COC(=O)C1CC1)Nc1ccc2c(c1)OCO2 | - | - | - | -
CCCCNC(=O)c1nc(C2CCN(S(=O)(=O)c3ccc(S(C)(=O)=O)cc3)CC2)oc1-c1ccccc1 | . | . | . | -
O=C(CSc1nnc(-c2ccc(F)cc2)o1)Nc1ccc(S(=O)(=O)N2CCCCCC2)cc1 | 9.3µM | - | - | -
CC(C)NC(=S)Nc1c(N)[nH]c(=O)[nH]c1=O | - | - | - | -
OCC1(Cc2ccccc2)CCN(Cc2cccc(F)c2F)CC1 | ? | - | ? | -
Cc1noc(C)c1CSc1nc2ccccc2c(=O)n1-c1ccccc1 | . | 4µM | - | -
CCN1CCN(CCCNC(=O)c2ccc3c(Cl)c4c(nc3c2)CCCC4)CC1 | ? | ? | - | -
COc1ccc(-n2nnnc2/C=C\Nc2ccccc2C(=O)c2ccccc2)cc1 | ? | 7.9µM | 8.3µM | -
CSCCC(NC(=O)c1ccco1)C(=O)N1CC=C(c2ccccc2)CC1 (centres undefined) | - | . | - | -
Cc1c(C(=O)N(Cc2ccncc2)CC2CCCO2)oc2c(F)cccc12 (centres undefined) | - | - | 10µM | -
O=C1[C@H]2[C@@H](c3ccc(F)cc3)N3C(=O)N(c4ccccc4)C(=O)[C@@]3(Cc3ccccc3)[C@H]2C(=O)N1C1CCCCC1 | ? | - | ? | -
O=C1CC(c2ccccc2)CC(O)=C1C=NCc1ccncc1 (centres undefined) | - | - | 11.7µM | -
O=c1[nH]c(C2CCCN(S(=O)(=O)c3ccccc3)C2)nc2c1nnn2Cc1ccccc1Br (centres undefined) | ? | - | ? | -
COc1ccc(NC(=O)CSc2nc3c([nH]c4ccccc43)c(=O)n2C)c(OC)c1 | - | . | ? | -
CC1(C)CCCN(C(=O)c2ccc3c(c2NCCO)C(=O)c2ccccc2C3=O)C1 | 13µM | ? | ? | ?
CCCSc1nc2cc(OC)c(OC)cc2c(=N)n1CCCN1CCOCC1 | 12µM | 11µM | 4.7µM | -
COC(=O)[C@@]12OC[C@]34[C@H]([C@@H](O)[C@@H]1O)[C@@]1(C)C(=O)C(O[C@@H]5OC(CO)[C@@H](O)[C@@H](O)[C@@H]5O)=C[C@@H](C)[C@@H]1C[C@H]3OC(=O)[C@H](OC(=O)/C=C(\C)C(C)(C)OC(C)=O)[C@@H]24 (some centres undefined) | 2.6µM | 11µM | 4.7µM | -
CC1(C(=O)NCCc2ccccc2)Cc2c(-c3ccc(C(N)=O)cc3)ccnc2O1 (centres undefined) | . | . | . | -
COc1ccc(N(C)C(=O)c2ccc3snnc3c2)cc1 | - | - | 10.4µM | -
SMILES | Pf growth 48h | HCV inhibitor | Pf growth 96h | AMA1-RON2 inh
C=C1c2ccccc2S(=O)(=O)N(Cc2ccccc2)C1COCc1ccccc1 (centres undefined) | ? | - | ? | -
CCCn1c(NC(=O)c2ccc(Cl)c(S(=O)(=O)N3CCCC3)c2)nc2ccccc21 | 5.86µM | 2.51µM | 5.22µM | -
Cc1nc(NC(=O)c2ccccc2)sc1-c1csc(Nc2ccc(C(=O)O)cc2)n1 | - | ? | 2.9µM | -
CCOC(=O)N1CCN(C(=O)c2ccc(Cn3c(=S)[nH]c4cc(OCC)c(OCC)cc4c3=O)cc2)CC1 | ? | ? | - | -
Cc1ccc(NC(=O)C2CCCN(S(=O)(=O)c3c(C)noc3C)C2)c(Br)c1 (centres undefined) | - | ? | 5.9µM | -
Cn1c(=O)n(Cc2ccccc2)c(=O)c2c1nc1n2CCCN1CCc1ccccc1 | . | ? | 3.3µM | -
O=C(NC1CCN(CCc2c[nH]c3ccccc23)CC1)c1ccccc1 | 15µM! | - | 12µM | -
N#Cc1c(-c2cccnc2)cc(-c2ccccc2)nc1N | - | - | - | -
COc1cc(OC)cc(C(=O)NCc2ccc3c(c2)cc(C)n3C)c1 | - | - | 9.3µM | ?
Cc1ccc(C)c(OCCCC(=O)Nc2nccs2)c1 | ? | 13µM | ? | -
CC1CC(C)CN(C(=O)/C=C/c2ccc([N+](=O)[O-])s2)C1 (centres undefined) | - | ? | 9.28µM | -
C=C1C(=O)OC2C1CCC(C)C1(O)C=CC(=O)C21C (centres undefined) | . | 8.9µM | . | -
COc1ccc(CCN(C)C(=O)c2cc(S(=O)(=O)N3CCCCC3)ccc2Cl)cc1OC | 13µM | ? | ? | -
C[n+]1ccccc1/C=C/c1ccc(F)c(F)c1 | ? | - | - | -
COc1ccc(CN2CCCCC2c2cccnc2)c(OC)c1C (centres undefined) | ? | - | ? | -
COc1ccc(CN(Cc2cc3cc4c(cc3[nH]c2=O)OCO4)C(=O)NC2CCCCC2)cc1 | 4.7µM | ? | - | -
Cc1ccc2c(C)nc(SC(C(=O)c3ccccc3)c3ccccc3)nc2c1 (centres undefined) | ? | - | - | -
Cc1ccc(NC(=O)Cc2nc(COC(=O)Cc3cccc(C(F)(F)F)c3)cs2)cc1 | - | - | - | -
CC(NC(=O)C1CCC(C(C)(C)C)CC1)C(c1ccccc1)N1CCOCC1 (centres undefined) | ? | - | 10µM | -
NS(=O)(=O)c1ccc(CNC(=S)NC2CC2)cc1 | - | - | 2.1µM | -
O=c1[nH]c2cc3c(cc2cc1CN(Cc1cccnc1)Cc1nnnn1Cc1ccco1)OCCO3 | . | - | ? | -
Cc1ccc(NC(=O)N(Cc2cccs2)Cc2cc3cc4c(cc3[nH]c2=O)OCO4)cc1 | ? | - | ? | .
COC(=O)c1ccc(C)cc1C1CN=NC12Cc1cc(C)ccc1C2=O (centres undefined) | . | ? | . | -
CC(NC(=O)Nc1ccc([N+](=O)[O-])cc1)C(c1ccccc1)N1CCOCC1 (centres undefined) | ? | - | ? | -
Cc1nnsc1-c1nnc(SCC(=O)c2ccccc2)n1C1CC1 | - | - | ? | -
O=C(/C=C/c1ccc(F)cc1)NC(=S)NC1CCCCC1 | ? | - | 3.3µM | -
O=C(COc1ccc(Br)cc1)Nc1cc(S(=O)(=O)N2CCCCC2)ccc1N1CCCCC1 | - | ? | 1.9µM | -
CN(C)CCN(Cc1ccccc1)C(=O)c1[nH]c(C(F)(F)F)nc1-c1ccccc1 | . | . | . | -
COc1cc(-c2cccs2)cc(=O)c2c(C)oc(C)c12 | ? | 11µM | 12µM | -
